From PubChem
An excerpt weighted towards active compounds, which were near 9% of everything screened.
G9a block = qHTS Assay for Inhibitors of Histone Lysine Methyltransferase G9a | Histone-lysine N-methyltransferase EHMT2 (Homo sapiens), Q96KQ7 | G9a H3K9 monomethylation, AlphaScreen, 2 h | Potency, µM (highest dose often 102 µM), inactives show at the top dose activity, negative = inhibition, most hits filed as inhibitors | actives 8.8% (n = 350,000); also: % is scaled to controls: 0 for no effect and ±100 for the full control effect; nearly all actives have a fitted effect of over 75% in size
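Compounds were preincubated with 20 nM G9a for 15 min, after which biotinylated H3K9 peptide (500 nM) and SAM (20 uM) started a 2 h room-temperature reaction. Monomethylated product was quantified by antibody-based AlphaScreen chemiluminescence.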
HP1b binding inh = HTS for Inhibitors of HP1-beta Chromodomain Interactions with Methylated Histone Tails. AlphaScreen HP1-beta / biotin-H3K9me3 peptide binding. Potency, µM (highest dose often 114 µM), without a hit: at the top dose activity change, negative = inhibition, usual class: inhibitors. actives 0.56% (n = 390,000). AID 540317, 2011; also: nearly all actives have a fitted effect of over 70% in size
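Compound inhibition of the preformed complex between 50 nM HP1-beta and 50 nM biotinylated H3K9me3 peptide was read by AlphaScreen. Buffer was PBS pH 7.4 with 0.01% Tween-20. Incubations ran 30 min at room temperature, with 10 ug/mL donor/acceptor beads.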
PLK1 PBD inh = qHTS for Inhibitors of PLK1-PDB (polo-like kinase 1 - polo-box domain): Primary Screen | actives 2.8% (n = 360,000) | Potency, µM, for the others: max response, negative = inhibition, actives largely listed as inhibitors | Plk1 PBD binding of FITC phosphopeptide, fluorescence polarization | Serine/threonine-protein kinase PLK1 (Homo sapiens), P53350 | AID 720504, 2013; also: series mostly up to about 57 µM; % is scaled to controls: 0 for no effect and ±100 for the full control effect; nearly all actives have a fitted effect of over 65% in size
Target sequence (P53350 whole entry, looked up, the tested form may be a part): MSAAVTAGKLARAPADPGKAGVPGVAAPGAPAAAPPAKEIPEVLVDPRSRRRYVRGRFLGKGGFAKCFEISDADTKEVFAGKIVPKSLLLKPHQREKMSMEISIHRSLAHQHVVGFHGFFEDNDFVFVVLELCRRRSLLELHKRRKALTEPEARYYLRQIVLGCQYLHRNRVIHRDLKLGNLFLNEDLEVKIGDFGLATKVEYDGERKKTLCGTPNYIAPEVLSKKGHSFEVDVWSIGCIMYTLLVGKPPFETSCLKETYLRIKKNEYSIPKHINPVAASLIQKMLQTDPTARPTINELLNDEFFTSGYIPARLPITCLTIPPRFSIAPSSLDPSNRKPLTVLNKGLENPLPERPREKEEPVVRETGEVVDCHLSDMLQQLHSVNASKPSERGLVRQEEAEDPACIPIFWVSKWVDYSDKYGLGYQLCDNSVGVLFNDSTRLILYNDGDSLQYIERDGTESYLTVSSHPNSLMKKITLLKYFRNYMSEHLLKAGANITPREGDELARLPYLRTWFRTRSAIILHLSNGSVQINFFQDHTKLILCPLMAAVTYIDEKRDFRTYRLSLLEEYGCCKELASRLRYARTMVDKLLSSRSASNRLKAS
JMJD2A Tudor = qHTS Assay for Inhibitors of JMJD2A-Tudor Domain. Lysine-specific demethylase 4A (Homo sapiens), O75164. actives 4.4% (n = 390,000). Potency, µM (top dose mostly 114 µM), without a hit: top-dose activity change, negative = inhibition, usual class: inhibitors. AlphaScreen JMJD2A-Tudor / H3K4me3 peptide binding. AID 504339, 2011; also: % is scaled to controls: 0 for no effect and ±100 for the full control effect; nearly all actives have a fitted effect of over 50% in size
BAZ2B block = qHTS Assay for Inhibitors of BAZ2B | Potency, µM (series often up to 114 µM), without a hit: at the highest dose activity change, negative = inhibition, hits mostly inhibitors | AlphaScreen BAZ2B-H3K14Ac peptide displacement | actives 4.4% (n = 360,000) | Bromodomain adjacent to zinc finger domain protein 2B (Homo sapiens), Q9UIF8; also: % is scaled to controls: 0 for no effect and ±100 for the full control effect; nearly all actives have a fitted effect of over 60% in size
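AlphaScreen luminescence quantifies BAZ2B engagement of H3K14Ac peptide; the protein and biotinylated peptide are both at 50 nM final, buffer PBS pH 7.4 with 0.01% Tween-20, all steps at room temperature.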
ALOX12 inh = Primary qHTS assay for inhibitors of human arachidonate 12S-lipoxygenase (ALOX12): Round 2 | Polyunsaturated fatty acid lipoxygenase ALOX12 (Homo sapiens), P18054 | purified 12hLO, xylenol orange hydroperoxide absorbance | Potency, µM (titrated, usually from 108 µM), for the others: at the top dose activity change, negative = inhibition, actives largely listed as inhibitors | actives 1.1% (n = 580,000); also: % is scaled to controls: 0 for no effect and ±100 for the full control effect
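Hydroperoxide product was detected by ferrous iron/xylenol orange as the 573 to 405 nm absorbance ratio. Arachidonic acid at 40 uM (final) was turned over for 30 min at room temperature by 150 nM human 12hLO, pH 7.0 Hepes buffer, after 15 min compound preincubation.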
Starred values were filed as active, the others as inactive; ? = inconclusive; . = no result shown; ! = not confirmed by another sample; [ ] = dose if it differs, or a comment. Calls follow the shape of the dose curve; as a rule, active = well fitted curve in the direction sought with a large enough effect; inconclusive = small, poorly fitted or top-dose-only effect, or another doubt; inactive = no such curve, though single readings can be large; an effect the other way counts as inactive or inconclusive. Potency is read from the fitted curve at half-maximal effect.

SMILES | G9a block | HP1b binding inh | PLK1 PBD inh | JMJD2A Tudor | BAZ2B block | ALOX12 inh
COCCn1nnnc1C(c1ccccc1)N1CCN(c2ccccc2)CC1 (stereo not drawn) | ? | 13% | -5% | ? | 50µM* | ?
C=CCOc1cccc(NC(=O)c2ccccc2SC)c1 | -42% | 11% | 27µM* | -21% | -1% | 3%
O=C(C=C1SCCS1)/C=C/c1ccco1 | 40µM* | ? | ? | 45µM* | 50µM* | ?
COc1ccc(C(=O)N2CCCC(Nc3ccc(C)c(C)c3)C2)c(OC)n1 (stereo not drawn) | 45µM* | -11% | 4% | -35% | ? | -6%
COC(=O)CCS(=O)(=O)c1ccc(Cc2ccc(S(=O)(=O)CCC(=O)OC)cc2)cc1 | . | . | . | . | . | -34%
Cc1cc(C)n2nc(C(=O)N/N=C/c3ccc(Cl)cc3)nc2n1 | -2% | 36% | -19% | -16% | 4% | -10%
CSc1ccc(NC(=O)c2ccc3c(c2)N(C)C2CCCN2C3=O)cc1 (stereo not drawn) | . | . | . | . | . | -22%
CCN1C(=O)S/C(=C/c2cn(C(C)C)c3ccccc23)C1=O | . | . | . | . | . | 3%
O=C(CS(=O)(=O)c1ccccc1)NCc1ccco1 | -3% | 54% | -22% | -11% | -37% | 0%
N#Cc1ccc(CSc2ccccc2C(=O)Nc2ccc3c(c2)OCO3)cc1 | . | . | . | . | . | 28µM*
O=C(Nc1ccccc1C(=O)N1CCN(c2cccc(Cl)c2)CC1)C1=CSCCO1 | 32%[59 µM] | -7% | -22% | -34% | 71µM* | 13%
CCC1(c2ccc(F)cc2)NC(=O)N(CC(=O)Nc2ccccc2C)C1=O (stereo not drawn) | -7% | 6% | ? | 71µM* | -5% | -15%
Cc1cc(C)n2nc(CC(=O)NNC(=O)c3ccccc3Cl)nc2n1 | 7.1µM* | 55% | 3% | 5% | 14% | 13%
O=C(O)c1cc(=O)c2ccccc2[nH]1 | 10µM*! | 13% | -1% | ? | ? | 13µM*!
C=C1C(=O)C23C(O)C1CCC2C12CCCC(C)(COC(C)=O)C1C(O)C3(O)OC2 (stereo not drawn) | . | -5% | 15µM* | ? | . | 2%
COc1ccc(C2CC(=O)c3c(O)cc(O)cc3O2)cc1O (stereo not drawn) | . | 27% | -8% | -8% | . | -1%
COc1ccc2sc(-c3ccccc3OC)c(C#CCCO)c2c1 | -3%[0.501 µM] | 42% | 1% | -33% | 79µM* | ?
COc1ccc(SN=C2C(C)=CC(=O)C=C2C)cc1 | 16µM* | ? | -21% | ? | ? | -16%
N#CC1(c2ccccc2)CCC(NCCc2ccccc2)CC1 (stereo not drawn) | 25µM* | 16% | -28% | 50µM* | 56µM* | -59%
Cc1ccc(NC(=O)CN(C)C(=O)c2ccc(S(=O)(=O)N(C)c3ccccc3)cc2)cc1 | 56µM* | 24% | -17% | -6% | -9% | ?
O=C(CN1C(=O)c2ccccc2C1=O)c1ccccc1 | 19%[12.7 µM] | 27% | 3% | 12% | 12% | 0%
CS(=O)(=O)N1CCN(c2ccc(NC(=O)c3ccc(-c4ccc(Cl)cc4)o3)cc2)CC1 | 12% | 12% | -4% | -22% | -5% | -25%
Cc1ccc(NC(=O)c2oc3ccc(S(=O)(=O)N4CCC5(CC4)OCCO5)cc3c2C)c(C)c1 | -2%[59 µM] | 30% | . | -2% | -19% | ?
O=C(NO)c1ccccc1O | 2µM* | 53% | -1% | -25% | ? | ?
Cc1cc(C(=O)N/N=C/c2ccc(-c3ccc([N+](=O)[O-])cc3Cl)o2)n[nH]1 | 50µM* | 20% | ? | ? | 79µM* | -21%
SMILES | G9a block | HP1b binding inh | PLK1 PBD inh | JMJD2A Tudor | BAZ2B block | ALOX12 inh
O=C(O)c1ccc2c(c1)[C@@H]1C=CC[C@@H]1[C@H](c1ccccn1)N2 | . | ? | ? | 6.3µM* | . | -13%
CC1CCCCC1NC(=O)c1ccncc1 (stereo not drawn) | 58% | 47% | -13% | -14% | -11% | 0%
CCOc1ccc(C2CC(c3ccccc3C)n3nc(N)nc3N2)cc1 (stereo not drawn) | ? | -9% | 21µM* | 20µM* | -12% | 17%[57.4 µM]
O=C(N/N=C/c1ccccn1)c1ccc(Br)o1 | 19% | 32% | 0% | -28% | 71µM* | -2%
CCc1ccccc1OCCCCCNCCO | 24%[12.7 µM] | 49% | -1% | -12% | 2% | -1%
CC(C)CCNC(=O)C12CN(Cc3ccccc3)CC1C(c1ccc([N+](=O)[O-])cc1)=NO2 (stereo not drawn) | ? | -11% | -5% | ? | ? | ?
Cc1cc(SCC(=O)N/N=C/c2ccc(O)c(O)c2O)c(C)cc1Br | ? | ? | 6µM* | 50µM* | -26% | ?
COc1ccc2nc3ccccc3nc2c1NC(=O)c1ccccc1Cl | -31% | 10% | 38µM* | -2% | -2% | -10%
CC1(C)CC(=O)C(C=Nc2ccc(O)c(N=CC3=C(O)CC(C)(C)CC3=O)c2)=C(O)C1 | 20µM* | 43% | 2% | -27% | -14% | -4%
CCn1c(C)csc1=NC(=O)c1ccccc1 | 9% | 28% | 0% | 8% | 8% | 0%
CCC1(c2ccccc2)NC(=O)N(CC(=O)Nc2cc(Cl)ccc2N2CCN(C)CC2)C1=O (stereo not drawn) | -3%[12.7 µM] | 28% | 1% | -23% | 1% | 230%
CN(C)c1cc[n+](CC(=O)Nc2ccc([N+](=O)[O-])cc2Cl)cc1 | ? | 52% | -2% | -3% | 2% | 0%
COc1ccc(CCCc2n[nH]c(=S)n2C)cc1C | 11µM* | ? | -13% | 5.6µM* | -24% | ?
COc1ccc(N2CCN(CCCNC(=O)Nc3ccccc3Cl)CC2)cc1 | ? | ? | . | ? | 35µM* | -24%
COc1cc(OC)cc(C(=O)NNc2nc3cc4c(cc3s2)OCO4)c1 | ? | 17% | -2% | ? | ? | -4%
